Most compounds without a hit are left out; they make up all but 4.7% or so of the library.
GPR32 ag = activates human resolvin D1 receptor GPR32; O75388; CHO-K1 GPR32 beta-arrestin PathHunter luminescence, 90 min; zero percent set by DMSO-only wells; activation, % at 76.9 µM; 2.5% of 48,000 active; AID 1346428;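 active means activation of at least 60% and not above a set upper limit, about 1 call in 100 departs from these limits; inconclusive means activation of 40% to 60%, or above that upper limit; inactive means activation under 40%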
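CHO-K1 cells stably expressing ProLink-tagged GPR32 and Enzyme Activator-tagged beta-arrestin were seeded at 2,500 cells/well overnight, exposed to compounds for 90 min at 37 °C, then read by beta-Gal complementation chemiluminescence after 1 h detection reagent.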
NTMT1 inhibitor = NTMT1 methyltransferase inhibition; NTMT1 MTase-Glo SAH luminescence, purified enzyme; Potency, µM (series often up to 114 µM), actives largely listed as inhibitors; 2.5% of 59,000 active; AID 1645870; further: nearly all actives have a fitted effect of over 65% in size
Target sequence (Q9BV86 whole entry, looked up): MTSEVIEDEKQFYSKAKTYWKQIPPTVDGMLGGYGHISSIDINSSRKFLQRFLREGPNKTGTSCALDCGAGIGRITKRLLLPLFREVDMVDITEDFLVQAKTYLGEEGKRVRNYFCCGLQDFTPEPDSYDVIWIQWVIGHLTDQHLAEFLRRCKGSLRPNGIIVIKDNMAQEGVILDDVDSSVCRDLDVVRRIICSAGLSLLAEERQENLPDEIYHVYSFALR
HTT-AS act = activators of huntingtin-antisense promoter activity. 0.24% of 48,000 active. HEK293 HTT-AS promoter firefly luciferase reporter, 24 h; response scale: percent change from vehicle, -100% = no light. Potency, µM (titrated, usually from 57.5 µM), actives largely listed as activators; further: nearly all actives have a fitted effect of over 55% in size
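Luminescence was read after Dual-Glo reagent and a 10 min room-temperature incubation. Values were normalized to vehicle (0% activity) and zero RLU (-100% activity). Reporter HEK293 cells had been exposed to compounds (up to 57.5 uM final) for 24 h.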
HTT prom inh = HTT promoter inhibition; HEK293 HTT promoter firefly luciferase reporter, 24 h; Potency, µM (series often up to 57.5 µM), hits mostly inhibitors; 0.93% of 48,000 active; further: nearly all actives have a fitted effect of over 50% in size
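Firefly luciferase readout (Dual-Glo, 10 min RT) after 24 h, 37 °C compound exposure (final up to 57.5 uM) of HEK293 reporter cells cultured 24 h beforehand; PTC124 at 50 uM final as control inhibitor; activity scaled vehicle 0%, zero RLU -100%.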
FH mod = Identification of activators of human fumarate hydratase by quantitative high-throughput screening; Fumarate hydratase, mitochondrial (Homo sapiens), P07954; FH coupled MDH/diaphorase resazurin fluorescence, 15 min; Potency, µM (titrated, usually from 79.9 µM), usual class: inhibitors; 0.22% of 54,000 active; further: the screen sought activators but most active calls are inhibition curves; nearly all actives have a fitted effect of over 45% in size
Hits are given with their value; 0 = inactive; ? = inconclusive; - = no result given; ! = repeats disagree; [ ] = dose if it differs, or a comment. Unless noted, the call rests on the fitted dose curve; in most records, active means well fitted curve in the direction sought with a large enough effect; inconclusive means small, poorly fitted or top-dose-only effect, or another doubt; inactive means no such curve, though single readings can be large; an effect the other way counts as inactive or inconclusive.

SMILES	GPR32 ag	NTMT1 inhibitor	HTT-AS act	HTT prom inh	FH mod
CC(C)/C=C1\NC(=O)C(C(C)C)n2c1nc1ccccc1c2=O (centres undefined)	-	0	-	-	0
N#Cc1c(-n2ncnc2-c2ccc(Br)cc2)sc2c1CCCCC2	0	0	0	?	0
Cc1cc(C)c(/C=C2\C(=O)Nc3ccc(Cl)cc32)[nH]1	-	0	-	-	0
CN1CCCN(C(=O)c2cccc(-c3ccc(C=C4C(=O)Nc5ccc(Cl)cc54)o3)c2)CC1	-	7.08µM	0	?	0
C#C[C@]1(O)CC[C@H]2[C@@H]3CCc4cc(OC5CCCC5)ccc4[C@H]3CC[C@@]21C	68	0	0	0	?
Cc1cc(C)c2c(-n3cccc3)c(C(=O)NCCc3ccc(Cl)cc3)sc2n1	0	0	0	?	0
Cc1cc(O)c2c(O)c3c(O)cccc3cc2c1	108	0	0	0	0
Cc1ccc(Cl)cc1-n1ncc2c(NCc3ccc(F)cc3)ncnc21	0	0	0	?	0
O=C(CNC(=O)C1CCCCCC1)OC(C(=O)Nc1cc(C(F)(F)F)ccc1Cl)c1ccccc1 (centres undefined)	-	0	-	-	-
CC(C)(C)C(=O)Nc1ccc(Cl)c(-c2nc3ccccc3[nH]2)c1	88	0	0	0	0
CN(C)S(=O)(=O)N1CCC(n2cnc3cccnc32)CC1	0	-	-	-	-
Cc1cc(F)ccc1NC(=O)c1csc2c1CCC(C)C2 (centres undefined)	0	0	3.2µM	0	0
NC(=O)C1CCN(c2nc(-c3ccc(F)cc3)cs2)CC1	-	79.4µM	-	-	-
O=C(CSc1nccn1Cc1ccccc1)NCc1ccco1	0	0	0	0	0
CC(=O)c1cccc(NC(=O)CSc2nnc3ccc(-c4ccc(Br)cc4)nn23)c1	0	?	0	0	0
C[C@@H]1O[C@@H](O[C@H]2[C@H](O)[C@@H](O)[C@H](O[C@H]3[C@H](O[C@H]4CC[C@@]5(C)C(=CC[C@@H]6C5CC[C@]5(C)[C@@H]7[C@H](C[C@@H]65)O[C@]5(CC[C@@](C)(CO[C@@H]6O[C@H](CO)[C@@H](O)[C@H](O)[C@H]6O)O5)[C@H]7C)C4)O[C@H](CO)[C@@H](O)[C@@H]3O)O[C@@H]2CO)[C@H](O)[C@H](O)[C@H]1O (some centres undefined)	-	0[12.6 µM]	-	-	0
CCN(CC)CCn1c(-c2ccccc2)csc1=Nc1ccccc1	84.7	0	0	0[11.5 µM]	0
CCN1CCC(N(Cc2cccc(OC)c2)C(=O)Nc2cccc(C(F)(F)F)c2)CC1	0	0	0	0	0
CC(=O)c1ccc(NC(=O)Cn2c(=O)oc3cc(S(=O)(=O)N4CCCCC4)ccc32)cc1	?	0	0	0	0
Cn1c2cc(S(C)(=O)=O)sc2c2cnn(Cc3ccccc3F)c(=O)c21	-	0	-	-	-
CCS(=O)(=O)c1cccc(-c2cc(C(=O)NC3CCN(C)CC3)c(C)c3[nH]c4ncc(C)cc4c23)c1	-	28µM!	0	?	0
N[C@@H](CCC(=O)O)C(=O)Nc1ccc(Cl)cc1C(=O)c1ccc[nH]1	-	0	-	-	-
Cc1cccc(OCC(=O)Nc2ccc3nc(Nc4cccc(Cl)c4)cc(C)c3c2)c1	103	0	0	0	0
Cc1ccc(NCc2cccn2-c2nnc(N3CCC(C(=O)NCc4ccc(F)cc4)CC3)s2)cc1	0	0	0	?	0
CC(=O)Nc1ccc(S(=O)(=O)Nc2nc3n(n2)C(c2ccccc2)C=C(c2ccc(Cl)cc2)N3)cc1 (centres undefined)	83.5	0	0	0	0
SMILES	GPR32 ag	NTMT1 inhibitor	HTT-AS act	HTT prom inh	FH mod
COc1ccc(-n2ncc3c(NC4CCCC4)ncnc32)cc1	0	0	?	0	0
Cc1cc(NC(=O)c2cc(-c3ccc(Cl)cc3)on2)nn1Cc1ccc(Cl)cc1	0	0	0	0[11.5 µM]	0
CCOc1ccc(-c2ncnn2-c2sc3c(c2C#N)CCCCC3)cc1	101.5	?	0	0[11.5 µM]	0
COc1ccc(Cl)cc1NC(=O)Cn1nc(C(F)(F)F)c2c1CCCC2	0	0	0	?	0
CC(C)CC(=O)Nc1ccc(Cl)c(-c2nc3ccccc3[nH]2)c1	0	0	0	0	0
CCC1Oc2ccc(C)cc2N(CC(=O)NCc2ccc(OC)cc2)C1=O (centres undefined)	64	0	0	0	0
Cc1cccc(-c2nc(SCc3cc(=O)c4c(C)cc(C)cc4[nH]3)n[nH]2)c1	115.8	0	0	0	0

Assay outcomes: PubChem BioAssay, National Center for Advancing Translational Sciences (NCATS)
